In PubChem BioAssay (Tox21):
Records with an inconclusive call do not appear. Activity calls are given as the source filed them. Unless noted, calls follow the shape of the full dose curve.

Legend:
[1] = qHTS assay to identify small molecule antagonists of the vitamin D receptor (VDR) signaling pathway - cell viability counter screen (AID 743225; active = well fitted curve in the direction sought with a large enough effect in the repeat runs; an effect the other way counts as inactive or inconclusive; also: % is scaled to controls: 0 for no effect and ±100 for the full control effect; nearly all actives have a fitted effect of over 50% in size)
In short: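 Read-out: CellTiter-Glo luminescence measured 30 min after reagent addition at room temperature. Cells were VDR-bla HEK 293T exposed 16 h at 37C, 5% CO2, to compound with 3 nM final calcitriol agonist.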

[2] = qHTS assay to identify small molecule agonists of the NFkB signaling pathway - cell viability counter screen (AID 1159515); also: series mostly up to about 61 µM; % is scaled to controls: 0 for no effect and ±100 for the full control effect; nearly all actives have a fitted effect of over 55% in size
In short: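 NFkB-bla ME-180 cells, 2,000/well, were plated overnight at 37 C, 5% CO2, then exposed to compounds in DMSO for 5 hr. After the bla FRET read, CellTiter-Glo was added to the same wells; luminescence was read after 30 min at room temperature.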

[3] = qHTS assay to identify small molecule agonists of the endoplasmic reticulum stress response signaling pathway (AID 1159516; active = well fitted activation curve with a large enough effect in the signal ratio in the repeat runs, not every such curve was filed as active; the % refers to the signal ratio; also: % is scaled to controls: 0 for no effect and ±100 for the full control effect)
In short: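 CellSensor ESRE-bla HeLa cells, carrying a beta-lactamase reporter driven by the ER stress response element, were plated overnight and exposed to compounds for 5 hr at 37 C. Reporter activity was read as FRET substrate fluorescence after 2 hr at room temperature.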

[4] = qHTS assay to identify small molecule agonists of the endoplasmic reticulum stress response signaling pathway - cell viability counter screen (AID 1159517); also: series mostly up to about 61 µM; % is scaled to controls: 0 for no effect and ±100 for the full control effect; nearly all actives have a fitted effect of over 50% in size
In short: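 Counter-screen wells were identical to the reporter wells. Cells were plated at 1,500 per well and dosed for 5 hr, then read for luminescence 30 min after CellTiter-Glo addition.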

[5] = qHTS assay to identify small molecule antagonists of the retinoid-related orphan receptor gamma (ROR-gamma) signaling pathway - cell viability counter screen (AID 1159520; active = well fitted curve in the direction sought with a large enough effect in the repeat runs; an effect the other way counts as inactive or inconclusive; also: % is scaled to controls: 0 for no effect and ±100 for the full control effect; nearly all actives have a fitted effect of over 50% in size)
In short: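 Tet-on ROR gamma CHO cells were given compounds for 2 hr, then doxycycline hyclate at 1 uM final, and incubated 16 hr at 37 C. Viability was measured as ATP content by CellTiter-Glo luminescence.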

[6] = biological target: Nuclear receptor ROR-gamma (Homo sapiens) (UniProt P51449); experiment: qHTS assay to identify small molecule antagonists of the retinoid-related orphan receptor gamma (ROR-gamma) signaling pathway (AID 1159521; active = well fitted curve in the direction sought with a large enough effect in the repeat runs; an effect the other way counts as inactive or inconclusive;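 also: CHO cells with doxycycline inducible ROR-gamma driving an RORE luciferase reporter; top concentration of the series differs between compounds; % is scaled to controls: 0 for no effect and ±100 for the full control effect; nearly all actives have a fitted effect of over 50% in size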)
In short: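 CHO Tet-on RORγ, RORE-luc reporter. Cpd 2 h pre-incubation, then dox hyclate 1 uM final, 16 h, 37 C/5% CO2. ONE-Glo luminescence; decrease = antagonist.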

[7] = qHTS assay to identify small molecule agonists of the AP-1 signaling pathway - cell viability counter screen (AID 1159525); also: nearly all actives have a fitted effect of over 55% in size
In short: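 AP-1-bla ME-180 cells in Opti-MEM with 0.5% dialyzed FBS, compound exposure 5 h at 37 C in 15-point titration. Viability read in the same wells as ATP content by CellTiter-Glo luminescence, normalised to tetra-n-octylammonium bromide and DMSO controls.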

[8] = qHTS assay to identify small molecule agonists of the AP-1 signaling pathway (AID 1159526); also: % is scaled to controls: 0 for no effect and ±100 for the full control effect
[9] = biological target: Retinoic acid receptor RXR-alpha (Homo sapiens) (UniProt P19793); experiment: qHTS assay to identify small molecule agonists of the RXR signaling pathway (AID 1159527); also: % is scaled to controls: 0 for no effect and ±100 for the full control effect; nearly all actives have a fitted effect of over 35% in size
Chain of Retinoic acid receptor RXR-alpha (Homo sapiens) (P19793 whole entry, looked up): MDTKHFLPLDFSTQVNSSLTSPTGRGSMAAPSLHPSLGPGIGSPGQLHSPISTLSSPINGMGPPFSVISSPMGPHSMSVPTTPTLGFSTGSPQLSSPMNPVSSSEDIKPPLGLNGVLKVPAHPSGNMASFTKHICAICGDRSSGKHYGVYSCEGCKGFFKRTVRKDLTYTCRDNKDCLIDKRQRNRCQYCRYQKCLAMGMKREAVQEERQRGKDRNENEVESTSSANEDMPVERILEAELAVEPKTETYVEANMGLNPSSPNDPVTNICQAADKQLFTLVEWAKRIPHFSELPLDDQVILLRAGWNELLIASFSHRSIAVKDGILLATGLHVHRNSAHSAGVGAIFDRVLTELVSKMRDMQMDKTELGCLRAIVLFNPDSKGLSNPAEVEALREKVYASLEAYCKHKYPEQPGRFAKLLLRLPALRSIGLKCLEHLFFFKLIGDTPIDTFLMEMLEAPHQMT
In short: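 Read-out: beta-lactamase FRET ratio (405 nm excitation, 460 and 530 nm emission) after 2 hr substrate loading at room temperature. Cells were RXR-alpha-UAS-bla HEK 293T treated with compounds for 16 hr in 2% charcoal-stripped FBS medium.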

[10] = qHTS assay to identify small molecule agonists of the RXR signaling pathway - cell viability counter screen (AID 1159529; active = well fitted curve in the direction sought with a large enough effect in the repeat runs; an effect the other way counts as inactive or inconclusive)
In short: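 HEK 293T RXRa-bla cells, 2% CS-FBS; 5 h settle; cpd 16 h 37 C, 5% CO2; CellTiter-Glo 30 min RT, luminescence. Tetraoctyl ammonium bromide as positive control.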

O=Cc1ccc(Cl)cc1
inactive: Potency [1] | Potency [2] | outcome [3] | Potency [4] | Potency [5] | Potency [6] | Potency [7] | Potency [8] | Potency [9] | Potency [10]

CC1COC(=O)O1 (centres undefined)
inactive: Potency [1] | Potency [2] | outcome [3] | Potency [4] | Potency [5] | Potency [6] | Potency [7] | Potency [8] | Potency [9] | Potency [10]

NCCO
inactive: Potency [1] | Potency [2] | outcome [3] | Potency [4] | Potency [5] | Potency [6] | Potency [7] | Potency [8] | Potency [9]

O=C(O)Cn1cnnn1
inactive: Potency [1] | Potency [2] | outcome [3] | Potency [4] | Potency [5] | Potency [6] | Potency [7] | Potency [8] | Potency [9] | Potency [10]

Cc1cccc([N+](=O)[O-])c1C(=O)O
inactive: Potency [1] | Potency [2] | outcome [3] | Potency [4] | Potency [5] | Potency [6] | Potency [7] | Potency [8] | Potency [9] | Potency [10]

C/C=C/c1ccc(OCC)c(O)c1
inactive: Potency [1] | Potency [2] | outcome [3] | Potency [4] | Potency [5] | Potency [6] | Potency [7] | Potency [8] | Potency [9] | Potency [10]

CCCCN(CCO)CCCC
inactive: Potency [1] | Potency [2] | outcome [3] | Potency [4] | Potency [5] | Potency [6] | Potency [7] | Potency [8] | Potency [9] | Potency [10]

CCOC(=O)C(C)C(C)=O (centres undefined)
inactive: Potency [1] | Potency [2] | outcome [3] | Potency [4] | Potency [5] | Potency [6] | Potency [7] | Potency [8] | Potency [9] | Potency [10]

NC(Cc1ccc(Cl)cc1)C(=O)O (centres undefined)
inactive: viability change, negative = cytotoxic [1] -8.18% [at 0.628 µM] | activity, negative = cytotoxic [2] 8.56% [at 0.628 µM] | activation [3] 2.37% [at 0.628 µM] | activity change, negative = cytotoxicity [4] 3.91% [at 0.628 µM] | activity, negative = cytotoxicity [5] 3.35% [at 0.349 µM] | activity change, negative = inhibition [6] 14.9% [at 0.35 µM] | viability change, negative = cytotoxic [7] -2.41% [at 0.29 µM] | activation [8] -0.248% [at 0.29 µM] | activation [9] -0.301% [at 0.29 µM] | activity change, negative = cytotoxicity [10] 5.89% [at 0.29 µM]

CC(=O)N[C@@H](CS)C(=O)O
inactive: Potency [1] | Potency [2] | outcome [3] | Potency [4] | Potency [5] | Potency [6] | Potency [7] | Potency [8] | Potency [9] | Potency [10]

c1cnc2cc3c(cc2n1)C1CNCC3C1
inactive: Potency [1] | Potency [2] | outcome [3] | Potency [4] | Potency [5] | Potency [6] | Potency [7] | Potency [8] | Potency [9] | Potency [10]

O=C1NCC2(CCN(CCc3ccccc3)CC2)O1
inactive: Potency [1] | Potency [2] | outcome [3] | Potency [4] | Potency [5] | Potency [6] | Potency [7] | Potency [8] | Potency [9] | Potency [10]

OCC(CO)N[C@H]1C[C@](O)(CO)[C@@H](O)[C@H](O)[C@H]1O
inactive: Potency [1] | Potency [2] | outcome [3] | Potency [4] | Potency [5] | Potency [6] | Potency [7] | Potency [8] | Potency [9] | Potency [10]

CCCCCCCCCCCCCCCCCl
inactive: Potency [1] | Potency [2] | outcome [3] | Potency [4] | activity, negative = cytotoxicity [5] 5.98% [at 19 µM] | activity change, negative = inhibition [6] 19.2% [at 19 µM] | viability change, negative = cytotoxic [7] -12.8% [at 15.8 µM] | activation [8] -1.11% [at 15.8 µM] | activation [9] 0.473% [at 15.8 µM] | activity change, negative = cytotoxicity [10] 6.15% [at 15.8 µM]

NC12CC3CC(CC(C3)C1)C2
inactive: Potency [1] | Potency [2] | outcome [3] | Potency [4] | Potency [5] | Potency [6] | Potency [7] | Potency [8] | Potency [9] | Potency [10]

C#CC(C)(CC)OC(=O)c1ccccc1C(=O)O (centres undefined)
inactive: Potency [1] | Potency [2] | outcome [3] | Potency [4] | Potency [5] | Potency [6] | Potency [7] | Potency [8] | Potency [9] | Potency [10]

Cc1scc2c1N(C(=O)CN1CCN(C)CC1)c1ccccc1NC2=O
inactive: Potency [1] | Potency [2] | outcome [3] | Potency [4] | Potency [5] | Potency [6] | Potency [7] | Potency [8] | Potency [9] | Potency [10]

COC(c1ccccc1)(c1ccccc1)[C@H](Oc1nc(C)cc(C)n1)C(=O)O
inactive: Potency [1] | Potency [2] | outcome [3] | Potency [4] | Potency [5] | Potency [6] | Potency [7] | Potency [8] | Potency [9] | Potency [10]

COC(=O)/C=C/c1ccccc1
inactive: Potency [1] | Potency [2] | outcome [3] | Potency [4] | Potency [5] | Potency [6] | Potency [7] | Potency [8] | Potency [9] | Potency [10]

C=CS(=O)(=O)O
inactive: Potency [1] | Potency [2] | outcome [3] | Potency [4] | Potency [5] | Potency [6] | Potency [7] | Potency [8] | Potency [9] | Potency [10]

COC(=O)c1cccc(C(=O)OC)c1
inactive: Potency [1] | Potency [2] | outcome [3] | Potency [4] | Potency [5] | Potency [6] | Potency [7] | Potency [8] | Potency [9] | Potency [10]
